RPL19A-GFP yeast – RPL19A-GFP expression modulators in yeast, primary screen, cell-based, S. cerevisiae, multiplex flow cytometry, MLPCN. S. cerevisiae RPL19A-GFP strain, 3 h; active compounds read low. percent response vs DMSO, % at 10 µM. actives 0.3% (n = 330,000). AID 2025, 2009;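 active = percent response vs DMSO below 50%; inconclusive = fewer than 70 events counted for the yeast strain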;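 note: median channel GFP fluorescence of the barcoded RPL19A-GFP strain; lower means less RPL19A-GFP as with rapamycin TOR inhibition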
LAP4 TOR yeast – modulators of LAP4-GFP expression in yeast, primary screen, S. cerevisiae, multiplex flow cytometry, MLPCN library; 3 h; median GFP as percent of DMSO wells; GFP response vs DMSO, % at 10 µM; actives 0.34% (n = 320,000);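 active = GFP response vs DMSO above a set limit, about the screen mean plus 3 SD, cut at about 150% in these data; inconclusive = under 70 cell events counted for the yeast strain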
AGP1 TOR yeast – modulators of AGP1-GFP expression in yeast TOR pathway, primary screen, cell-based, multiplex flow cytometry, S. cerevisiae, MLPCN library; actives 0.02% (n = 320,000); GFP response vs DMSO, % at 10 µM; AID 2066, 2009; 3 h; GFP as percent of DMSO wells;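 active = GFP response relative to DMSO above a set limit, near screen average plus 3 SD, cut at about 150% in these data; inconclusive = fewer than 70 cells counted for the yeast strain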;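 note: median GFP channel fluorescence of the gated AGP1 strain per well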
DSG3 Ab inh – inhibitors of pemphigus antibody binding to DSG3, primary screen, biochemical, bead-based, flow cytometry, scFv-GFP. DSG3-coupled beads, scFv-anti-DSG3-GFP binding; active compounds read low. binding (percent of control), % at 10 µM. actives 0.48% (n = 310,000);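 active = binding more than 3 SD below its plate's average and above zero; inconclusive = below that plate limit but binding exactly zero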;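 note: hits lower antibody fragment binding to DSG3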
CIT2 TOR yeast – modulators of CIT2-GFP expression in yeast, primary screen, S. cerevisiae, GFP fusion, multiplex flow cytometry, MLPCN library. S. cerevisiae CIT2-GFP strain, 3 h; 100 means same as DMSO wells. GFP response vs DMSO, % at 10 µM. actives 0.065% (n = 320,000). AID 2029, 2009;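 active = GFP response relative to DMSO above a set limit, near the screen mean plus 3 SD, cut at about 150% in these data; inconclusive = Fewer than 70 cells measured for a yeast strain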;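 note: ratio of well median GFP fluorescence to mean of DMSO wells on the plate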
MEP2-GFP yeast – modulators of MEP2-GFP levels in yeast, primary screen, S. cerevisiae, multiplex flow cytometry, MLPCN library. AID 2016, 2009. S. cerevisiae MEP2-GFP strain, 3 h; 100% = DMSO control level. actives 0.51% (n = 330,000). GFP response vs DMSO, % at 10 µM;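 active = GFP response versus DMSO above a set limit, roughly screen mean plus 3 SD, cut at about 180% in these data; inconclusive = fewer than 70 cells counted for a yeast strain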;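 note: median GFP fluorescence of the barcode-gated MEP2-GFP cells per well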
Of the large screens only hits and unclear results are named; the others gave an inactive call; [ ] = dose if it differs, or a comment. Most compounds without a hit are left out; they make up all but 1.2% or so of the library.

CCOc1ccc(NC(=O)CC(Cc2cc(C)cc(C)c2)C(=O)O)cc1 (configuration not stated)	none
COc1ccc(N(C(=O)C2COc3ccccc3O2)C(C(=O)NC2CCCCC2)c2ccccc2)cc1OC (configuration not stated)	none
Cc1cc(NC(=O)c2ccno2)no1	CIT2 TOR yeast 156[may fluoresce green]
CCOC(=O)c1sc(-c2ccc(C(F)(F)F)cc2)nc1O	CIT2 TOR yeast inconclusive, MEP2-GFP yeast 529[may fluoresce violet]
Cc1nn(C)c(C)c1/C=N/NC(=O)CCn1nc(C)c([N+](=O)[O-])c1C	none
CCOC(=O)C1=C(COC(=O)/C=C/c2cccc(F)c2)NC(=O)NC1C (configuration not stated)	none
CCc1ccc2nc3nc(C)cc(C)c3c(N)c2c1	RPL19A-GFP yeast 32.1[may fluoresce violet], AGP1 TOR yeast inconclusive, CIT2 TOR yeast inconclusive, MEP2-GFP yeast 384.5[may fluoresce violet]
COc1ccc(N2CCN(S(=O)(=O)c3ccc(Cl)c(C(F)(F)F)c3)CC2)cc1	none
COc1cccc(NC(=O)/C=C/c2ccc(S(=O)(=O)N3CCOCC3)cc2)c1	DSG3 Ab inh 73.3
O=C(Nc1ccccc1)NN1CC(=O)N(c2ccc(Cl)cc2)CC1=O	none
Oc1ccccc1N=N/C(=N/Nc1ccccc1O)c1ccccc1	none
COC(=O)c1ccc(CSc2nc3scc(-c4cccs4)c3c(=O)[nH]2)o1	RPL19A-GFP yeast 38.9[may fluoresce violet], AGP1 TOR yeast inconclusive, CIT2 TOR yeast inconclusive, MEP2-GFP yeast 178.4[may fluoresce violet]
Cc1ccc(Nc2cc(C)nn2-c2nc(C)cc(=O)[nH]2)cc1	LAP4 TOR yeast 152
COC(=O)c1ccc(CO/N=C/c2ccc(OC)cc2OC)cc1	CIT2 TOR yeast inconclusive, MEP2-GFP yeast 217[may fluoresce violet]
CC(NC(=O)/C(C#N)=C/c1ccc([N+](=O)[O-])o1)c1ccccc1 (configuration not stated)	LAP4 TOR yeast 895[may fluoresce violet], CIT2 TOR yeast inconclusive, MEP2-GFP yeast active[may fluoresce violet]
Cc1nnc(N2CCCC(C(=O)NCc3ccc(OC(C)C)cc3)C2)c2nn(-c3ccccc3)c(C)c12 (configuration not stated)	RPL19A-GFP yeast 48[may fluoresce violet], AGP1 TOR yeast inconclusive, CIT2 TOR yeast inconclusive, MEP2-GFP yeast 253[may fluoresce violet]
CC(C)(C)NC(=O)CN(C(=O)Cn1nnc(-c2ccc(Cl)cc2)n1)C1CCN(Cc2ccccc2)CC1	none
O=C(NCCc1ccccc1)C1CCN(c2ncccn2)CC1	DSG3 Ab inh 89
Cc1ccc(S(=O)(=O)NCCC(=O)NC(C)CCc2ccccc2)cc1 (configuration not stated)	none
CC(C)NC(=O)c1ccc(N(Cc2ccccc2)S(C)(=O)=O)cc1	DSG3 Ab inh 88
COc1ccc(NC(=O)c2cc3c(COC(C)=O)cnc(C)c3oc2=Nc2cccc(C(=O)O)c2)c(OC)c1	DSG3 Ab inh 66 (no result: LAP4 TOR yeast)
COC(=O)c1ccc(CNC(=O)Cn2cnnn2)cc1	DSG3 Ab inh 80.6
O=C1/C(=C/c2ccccc2)SC(=S)N1C1CCS(=O)(=O)C1 (configuration not stated)	none
COc1cccc(NC(=O)/C=C/c2ccccc2[N+](=O)[O-])c1	none (no result: DSG3 Ab inh)
COc1ccccc1C1c2ccc3ccccc3c2Oc2ncn(CCCO)c(=N)c21 (configuration not stated)	RPL19A-GFP yeast 24[may fluoresce violet], AGP1 TOR yeast inconclusive, CIT2 TOR yeast inconclusive, MEP2-GFP yeast 352[may fluoresce violet]
Cn1c(=O)c2c(ncn2CC(=O)Nc2ccccc2)n(C)c1=O	CIT2 TOR yeast inconclusive, MEP2-GFP yeast 210[may fluoresce violet] (no result: AGP1 TOR yeast)
C/C(CC(=O)Nc1cc(C)ccn1)=N\NC(=O)c1ccc(C)cc1	none
N=c1c(C(=O)NCCN2CCOCC2)cc2c(=O)n3ccccc3nc2n1Cc1ccc(F)cc1	RPL19A-GFP yeast 27.7[may fluoresce violet], CIT2 TOR yeast inconclusive
O=C(NCCCN1CCOCC1)C(=O)N/N=C/c1ccc2c(c1)OCO2	RPL19A-GFP yeast 47.4[may fluoresce violet], AGP1 TOR yeast inconclusive, CIT2 TOR yeast inconclusive, MEP2-GFP yeast 298.4[may fluoresce violet]
N#C/C(=C\c1ccc(N2CCOCC2)cc1)c1ccccc1	DSG3 Ab inh -133
COc1ccc(-n2sc3ccccc3c2=O)cc1	DSG3 Ab inh 74 (no result: RPL19A-GFP yeast, LAP4 TOR yeast, AGP1 TOR yeast, CIT2 TOR yeast, MEP2-GFP yeast)
O=C(Cc1ccc(Cl)cc1)Nc1ccccc1N1CCN(C(=O)c2ccccc2)CC1	none
O=S(=O)(NCCc1ccccn1)c1ccc(OC(F)(F)F)cc1	CIT2 TOR yeast 171[may fluoresce green]
